The list is not random: actives were taken first. Their share in the collection is about 10%.
LMNA splice mod = LMNA splicing modulation. Potency, µM (highest dose often 46.1 µM), for inactives: at the top dose ratio change, negative = inhibition, usual class: inhibitors. HeLa LMNA splicing GFP/RFP minigene ratio, 48 h. hit rate 0.01% among 200,000. AID 1487; active = well fitted inhibition curve with a large enough effect in the signal ratio, with a control signal flat, not every such curve was filed as active; inconclusive = small, poorly fitted or top-dose-only effect, or effect the other way, or a change in a side signal; the % refers to the signal ratio; also: potency is read from the fitted curve at half-maximal effect
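S3 HeLa cells stably expressing lamin A-EGFP splicing minigene plus DsRed2, 600 cells/well, 48 h compound exposure at 37C. Laser-scanning cytometry; analysed as GFP (500-530 nm)/RFP (575-640 nm) total intensity ratio; 0.5% DMSO vehicle.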
HPGD block = HPGD (human) dehydrogenase inhibition; AID 894; P15428; hit rate 4.3% among 150,000; Potency, µM, for inactives: at the highest dose activity change, negative = inhibition, hits mostly inhibitors; purified HPGD, NADH fluorescence kinetic, PGE2 substrate; also: potency is read from the fitted curve at half-maximal effect
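20 nM HPGD preincubated 15 min at room temperature with compound in 50 mM Tris-HCl pH 8, 0.01% Tween 20. Started with 1 mM NAD+ and 30 uM prostaglandin E2; NADH fluorescence (360/450 nm) read 5 times over 30-s intervals, last minus first.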
ALOX12 inhib = blocks human 12-lipoxygenase activity. AID 1452. P18054. purified 12-hLO, xylenol orange hydroperoxide absorbance. hit rate 0.12% among 150,000. Potency, µM (titrated, usually from 57.1 µM), without a hit: at the top dose activity change, negative = inhibition, hits mostly inhibitors; active = well fitted inhibition curve with a large enough effect; inconclusive = small, poorly fitted or top-dose-only effect; also: potency is read from the fitted curve at half-maximal effect; nearly all actives have a fitted effect of over 55% in size
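Lipoxygenase turnover measured by absorbance at 573 and 405 nm after Fe-XO development. Human 12hLO 150 nM, arachidonate 40 uM, pH 7.0 Hepes buffer with detergent; 15 min compound preincubation, 30 min reaction.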
ALDH1A1 block = blocks purified human ALDH1A1 activity; P00352; Purified ALDH1A1, NADH fluorescence, propionaldehyde substrate; Potency, µM (top dose mostly 75.3 µM), for inactives: top-dose activity, negative = inhibition, usual class: inhibitors; hit rate 7.3% among 220,000; AID 1030;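 also: potency is read from the fitted curve at half-maximal effect; plate controls were no enzyme wells and a reference inhibitor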
Target sequence (P00352 whole entry, looked up): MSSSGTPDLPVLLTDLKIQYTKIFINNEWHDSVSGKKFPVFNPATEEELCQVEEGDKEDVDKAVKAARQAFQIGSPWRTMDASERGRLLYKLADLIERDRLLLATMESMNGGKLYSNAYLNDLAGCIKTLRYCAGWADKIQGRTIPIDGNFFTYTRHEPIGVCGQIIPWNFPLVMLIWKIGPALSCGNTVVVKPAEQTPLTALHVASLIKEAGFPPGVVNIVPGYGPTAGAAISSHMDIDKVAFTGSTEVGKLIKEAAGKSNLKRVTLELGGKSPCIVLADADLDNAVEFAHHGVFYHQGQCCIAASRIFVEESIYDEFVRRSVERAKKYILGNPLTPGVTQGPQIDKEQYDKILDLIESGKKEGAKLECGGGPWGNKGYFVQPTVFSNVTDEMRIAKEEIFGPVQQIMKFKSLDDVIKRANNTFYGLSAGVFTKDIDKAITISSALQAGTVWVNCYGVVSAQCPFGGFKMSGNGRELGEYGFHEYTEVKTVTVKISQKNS
PNC assembly inh = inhibitors of perinucleolar compartment assembly; PC3M PTB-GFP, PNC prevalence imaging, 16 h; hits give low values; activity change (PNC), negative = inhibition, % at 10 µM; hit rate 3.1% among 140,000;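 active = readout at or below -70, meaning at least 70% loss of cells showing the perinucleolar compartment, a nuclear body marking cancer cells; inconclusive = readout between -30 and a set limit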;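 also: plate controls were DMSO wells for no effect and camptothecin positive control wells for full effect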
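Compounds are pinned in duplicate onto adhered PC3M cells stably expressing GFP-tagged PTB and incubated 16 h at 37 C. Cells are then fixed, nuclei stained with Hoechst, and PNC-positive cells counted.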
* hit, by the source's call; ? = inconclusive; · = no result given; [ ] = another dose, or the depositor's remark. Unless noted, calls follow the shape of the dose curve; as a rule, active = well fitted inhibition curve with a large enough effect (not every such curve was filed as active); inconclusive = small, poorly fitted or top-dose-only effect, or another doubt; inactive = no such curve, though single readings can be large or run the other way. Unless noted, % is scaled to controls: 0 for no effect and ±100 for the full control effect.

SMILES	LMNA splice mod	HPGD block	ALOX12 inhib	ALDH1A1 block	PNC assembly inh
O=C(CC1SC2=NCCN2C1=O)Nc1ccc(Br)cc1 (centres undefined)	-4%	-3%	-8%	3%	?
O=C1c2ccccc2-c2ccc(C(=O)N3CCOCC3)cc21	6%	11µM*	-4%	-4%	?
Cc1noc(NS(=O)(=O)c2cccc3c(N(C)C)cccc23)c1C	·	?	-1%	-14%	·
COc1ccc(CCNC(=O)C23CN(Cc4ccccc4)CC2C(c2cccc([N+](=O)[O-])c2)=NO3)cc1 (centres undefined)	-4%	-25%	-1%	8.9µM*	-19
CC(=O)c1sc2nc(CSc3nnnn3-c3ccccc3)[nH]c(=O)c2c1C	·	·	·	25µM*	·
COc1cc(C(c2c(C)[nH][nH]c2=O)c2c(C)[nH][nH]c2=O)ccc1OS(=O)(=O)c1ccccc1	?	-8%	-3%	1.6µM*	11
CCSc1nc(N2CCOCC2)c2c(c1C#N)CCCC2	?	·	-7%	22µM*	36
COc1cc(/C=C/c2nnc3c4ccccc4ncn23)cc(OC)c1OC	-24%	·	0%	-1%	48
CC(C)C[C@@H](CC(=O)N[C@@H](CCC(=O)O)CC(=O)O)NC(=O)[C@@H]1CNCC[C@H]1NC(=O)C[C@@H](NC(=O)C[C@H](Cc1ccccc1)NC(=O)[C@@H]1CNCC[C@H]1N)C(C)C	·	-12%	-1%	?	·
O=S(=O)(c1ccc2ccccc2c1)N1CCC(c2nc(-c3ccncc3)no2)CC1	?	-14%	-9%	-6%	-100*
O=C(NCc1cccnc1)C(=O)NCC1OCCN1S(=O)(=O)c1ccc(F)cc1 (centres undefined)	-5%	-13%	2%	-9%	44
Cc1ccccc1NC(=S)NCc1ccc(Cl)cc1	-7%	16µM*	?	?	42
COC(=O)c1sccc1NC(=O)CSc1cccc(Cl)c1Cl	2%	-12%	-2%	-16%	31
C/C(Cn1nnc([N+](=O)[O-])n1)=N\NC(=O)c1ccc(C)cc1	?	-4%	2%	-7%	-109*
Cc1ccc(S(=O)(=O)c2nc(S(C)(=O)=O)sc2NCC2CCCO2)cc1 (centres undefined)	4%	-9%	-1%	?	31
CCOC(=O)C1CCCN(C(=O)c2sc3nc(C)nc(N(CC)CC)c3c2C)C1 (centres undefined)	-10%	14µM*	2%	3%	-2
Cc1cccn2c(=O)c3cc(C(=O)NCCc4ccc(S(N)(=O)=O)cc4)n(C)c3nc12	-1%[46 µM]	·	·	·	·
Cc1cc(C)c(S(=O)(=O)NCCc2sc3nc(-c4ccc(F)cc4)nn3c2C)c(C)c1	-28%[46 µM]	·	·	·	·
COc1cc(C2Nc3ccc4ncccc4c3C3=C2C(=O)CCC3)cc(OC)c1O (centres undefined)	?	-8%	-7%	-3%	46
CCN1C(=O)c2cccc3c(NC(=O)c4ccc(OC)c(OC)c4)ccc1c23	-28%	-6%	-2%	4.5µM*	?
COc1ccc(Cn2c(CO)cnc2SCc2cccc(C)c2)cc1	-3%[46 µM]	·	·	·	·
COc1ccc(C(=O)Nc2ccc(-c3nnc4n3CCCCC4)cc2)cc1OC	0%[46 µM]	·	·	·	·
CC1(C)CC(=O)C(C=NCCN2CCNCC2)=C(O)C1	14%[46 µM]	·	·	-3%	·
CCOc1ccc(C(=O)NC(=S)Nc2cccc(NC(=O)c3ccco3)c2)cc1[N+](=O)[O-]	-12%	-28%	?	3.2µM*	9
COC(=O)COc1ccc(S(=O)(=O)N2CCCCCC2)cc1	·	·	·	-2%	·
SMILES	LMNA splice mod	HPGD block	ALOX12 inhib	ALDH1A1 block	PNC assembly inh
C=CCc1ccc(OCC(O)CO)c(OC)c1 (centres undefined)	2%	-12%	5%	-12%	23
O=C(c1ccco1)N1CCN(C(c2cccs2)c2nnnn2C2CCCCC2)CC1 (centres undefined)	-2%	3%	2%	18µM*	0
Cc1ccc(NC(=O)/C=C/c2ccc([N+](=O)[O-])s2)c(C)c1	?	-18%	-3%	-8%	-98*
CCCCn1nnnc1SCC(=O)Nc1ccc(N(C)C)cc1	9%	-8%	2%	25µM*	-3
Cc1sc2nc(C(C)C)nc(SCC(=O)N3c4ccccc4CC3C)c2c1C (centres undefined)	?	-4%	-3%	-1%	-97*
Cc1noc(C)c1C(=O)N1CCN(CCc2ccccc2)CC1	6%	-2%	-5%	-44%	-102*
COc1cc(C(=O)NCCc2ccc(S(N)(=O)=O)cc2)cc(OC)c1OC	1%	·	3%	12%	-11
CCCCN(CCCNC(=O)CN1C(=O)COc2ccccc21)c1ccccc1	?	-16%	-9%	13µM*	?
COCC(=O)N1CCC2(CCCN(Cc3ccc(C#N)cc3)C2)CC1	·	-8%	-3%	-4%	·
Cc1ccc(CNC(=O)c2nn(C)c3c2CSc2ccc(C)cc2-3)cc1	-13%[46 µM]	·	·	·	·
CC1(OC(=O)c2ccc(Cl)nc2)C(=O)C=c2cc(-c3ccsc3)ncc2=C1OC(=O)C1CCCC1 (centres undefined)	5%[9.22 µM]	-8%	6%[11.4 µM]	7%[13.5 µM]	·
Cc1cc(C)c(OCCCCN(C)C)c(Br)c1	0%[46 µM]	·	·	22µM*	·
O=C(COc1ccccc1)Nc1cccc(-c2nnc(-c3ccccc3)o2)c1	?	4.5µM*	1%	-3%	-15
O=C(NCCc1ccc(Cl)cc1)c1c2c(nc3ccccc13)C(=O)N(C1CCCCC1)C2	-9%[46 µM]	·	·	·	·
CCCC[C@@H](NC(=O)[C@@H](Cc1cn(C(=O)OC)c2ccccc12)NC(=O)[C@H](CC(C)(C)C)NC(=O)N1[C@H](C)CCC[C@@H]1C)C(=O)O	·	0%	-1%[0.00818 µM]	6%	·
Cc1cc(C)cc(NC(=O)CCCc2nc(-c3ccco3)no2)c1	22%[46 µM]	·	·	·	·
C=CCn1c(O)c(N=NC(=O)c2ccccc2NS(=O)(=O)c2cccs2)c2ccccc21	-7%	·	-2%	4.5µM*	5
COc1ccc(N(Cc2cccs2)C(=O)c2ccc(OCC(C)C)cc2)cc1	-18%[46 µM]	·	·	·	·
O=C(Sc1nnnn1C1CCCCC1)c1cccs1	11%	25µM*	-10%	10µM*	?
CCN1C(=O)CC(N2CCC(Nc3ccc(OC)cc3)CC2)C1=O (centres undefined)	2%	-2%	0%	?	55
CCCCOc1ccc(CSCCNC(=S)Nc2ccccc2)cc1	?	-12%	-27%	?	-30
OC(CN1CCN(Cc2ccccc2)CC1)c1ccccc1 (centres undefined)	4%[46 µM]	·	·	-10%	·
CCC(CO)n1c(SCc2cc([N+](=O)[O-])cc3c2OCOC3)nc2ccccc2c1=O (centres undefined)	-2%	-13%	-3%	-10%	15
Fc1ccc(C2=Nn3c(Cc4ccccc4F)nnc3SC2)cc1	15%	-14%	-11%	-4%	3
COc1cc(C=O)ccc1O	·	-15%	-2%	25µM*	·
O=C(NC1CCCCC1)C1CCCN(c2nnnn2-c2ccccc2)C1 (centres undefined)	-9%	-23%	1%	10µM*	28
C/C=C(\C)C(=O)C[Si](C)(C)c1ccccc1	·	-1%	·	12%	·
